Source: PubChem BioAssay (NCI)
Compounds without any hit were thinned out: in the full panel of roughly 79,000, 15% have a hit. Active and inactive are the calls of the source. Rule as the data show it: active = growth inhibition above about 70%; inactive = the rest.

Test: NCI Yeast Anticancer Drug Screen. Data for the sgs1 mgt1 strain (AID 161);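 also: 0% = growth of cultures given vehicle only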
Conditions: S. cerevisiae sgs1 mgt1 strain, at 50.0 µM, active compounds read high
Method in brief: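 This yeast growth screen uses a strain with defined DNA-repair lesions; compound-treated growth is compared with vehicle-treated growth.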

| SMILES | growth inhibition |
| --- | --- |
| Oc1ccc2oc3ccccc3c2c1 | 84.3% (active) |
| O=C(O)Cc1cc(I)c(Oc2ccc(O)c(I)c2)c(I)c1 | 91% (active) |
| O=C(O)/C(=C\c1ccc(Cl)cc1)c1ccc(C(F)(F)F)cc1[N+](=O)[O-] | 96% (active) |
| Fc1ccc(NC(=S)SCc2ccccc2)cc1 | 76.8% (active) |
| CN(C)c1ccccc1CC(c1c[nH]c2ccccc12)c1c[nH]c2ccccc12 | 87.6% (active) |
| O=C(c1ccccc1)N1CCN(c2cccc(Cl)c2)CC1 | 12.7% (inactive) |
| [C-]#[N+]C(C)(c1ccccc1)c1ccccc1 | 95.5% (active) |
| Nc1ccccc1[S][Sn]([c]1ccccc1)([c]1ccccc1)[c]1ccccc1 | 98.5% (active) |
| O=C1C(Cl)=C(Cl)C(=O)c2cc(Cl)c(Cl)cc21 | 97.1% (active) |
| CCCCCCCNC1CCCc2cc(OC)ccc21 (stereo not drawn) | 84.2% (active) |
| NCCc1ccc2oc3cc(=O)c4ccccc4c-3nc2c1 | 43.8% (inactive) |
| C/C=C/c1cc2c(cc1O)CC[C@@H]1[C@@H]2CC[C@]2(C)[C@@H](O)CC[C@@H]12 | 90.7% (active) |
| c1ccc(SSc2ccccn2)nc1 | 53.1% (inactive) |
| COC1=C2C[C@@H](C)C[C@@H](OC)[C@@H](O)[C@H](C)/C=C(\C)[C@@H](OC(N)=O)[C@H](OC)/C=C\C=C(/C)C(=O)NC(=CC1=O)C2=O | 91.5% (active) |
| NCc1ccccc1-c1c2nc(c(-c3ccccc3CN)c3ccc([nH]3)c(-c3ccccc3CN)c3nc(c(-c4ccccc4CN)c4ccc1[nH]4)C=C3)C=C2 | 86.2% (active) |
| Cc1cc(C)n2nc(N)c(C#N)c2c1C#N | 0.85% (inactive) |
| CC(=O)OCC1OC(n2c(O)c(N=NC(N)=S)c3ccc([N+](=O)[O-])cc32)C(OC(C)=O)C1OC(C)=O (stereo not drawn) | 71.5% (active) |
| CC1(c2cccs2)C(C#N)(C#N)C1(C#N)C#N | 96% (active) |
| O=C1C=CC(=O)N1C12CC3CC(CC(C3)C1)C2 | 90.9% (active) |
| C(=C/c1cnnc2ccccc12)/c1ccccn1 | 14.8% (inactive) |

| SMILES | growth inhibition |
| --- | --- |
| COc1ccc2c(c1)C1(C)CCCC(C)(C(=O)O)C1CC2 (stereo not drawn) | 99.6% (active) |
| CCN(CC)c1ccc(N=Nc2ccc(Br)cn2)c(O)c1 | 97.1% (active) |
| O=[N+]([O-])c1cc(NC(=S)SCc2ccccc2)ccc1Cl | 99.2% (active) |
| C(=C/c1ccnc2ccccc12)/c1cccs1 | 98.8% (active) |
| O=P1(O)c2ccccc2CS(=O)(=O)Cc2ccccc21 | -24.2% (inactive) |
| CN1C(Cl)=NS(=O)(=O)c2ccccc21 | -12.4% (inactive) |
| O=C1C=CC(=O)N1c1ccc(Cl)cc1 | 92.8% (active) |
| CC(C)CC(C(=O)SCC(C)N1CCCC1)c1ccccc1 (stereo not drawn) | 49.6% (inactive) |
| CC(C)OC(=O)c1ccc(CCC2=CC(=O)C=CC2=O)cc1 | 87.3% (active) |
| Cc1ccnc2[nH]c3ccccc3c(=O)c12 | 65.5% (inactive) |
| COc1cc(/C=C/C(=O)c2ccc(O)c(OC)c2)ccc1O | 54% (inactive) |
| CC12C=CC(=O)C=C1CCC1C3CCC(O)(C(=O)CO)C3(C)CC(O)C12F (stereo not drawn) | 7.65% (inactive) |
| O=Cc1ccc2c(c1)CC1(C2)Cc2ccc3c(c2C1)CCC3 (stereo not drawn) | 87.6% (active) |
| C[N+](C)(C)CC(=O)N/N=C(\C(=O)NC1=C(Cl)C(=O)c2ccccc2C1=O)C(C#N)c1nc(-c2ccc([N+](=O)[O-])cc2)cs1 (stereo not drawn) | 60.3% (inactive) |
| NC(=O)CC1CCC(c2ccccc2)CC1 (stereo not drawn) | 77.3% (active) |
| O=C(CC(C[N+](=O)[O-])c1ccc2c(c1)OCO2)c1ccccc1 (stereo not drawn) | 33.9% (inactive) |
| CC(=O)OCCCCCCCCCCCCCCO | -1.2% (inactive) |
| CCOC(=O)c1sc(N/N=C2\NC(=O)/C(=C/c3ccc([N+](=O)[O-])cc3)S2)nc1C | 97.7% (active) |
| O=C1OC(c2ccc3c(c2)OCO3)Sc2ccccc21 (stereo not drawn) | 23.4% (inactive) |

Test: NCI Yeast Anticancer Drug Screen. Data for the cln2 rad14 strain (AID 165);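 also: 0% = growth equal to vehicle treated cultures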
Conditions: S. cerevisiae cln2 rad14 strain, at 5.0 µM (retest, dose inferred, filed as 0.5), active compounds read high
Method in brief: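 Relative to vehicle controls, growth inhibition of compound-treated cln2 rad14 yeast was recorded.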

| SMILES | growth inhibition |
| --- | --- |
| Oc1ccc2oc3ccccc3c2c1 | -3% (inactive) |
| O=C(O)Cc1cc(I)c(Oc2ccc(O)c(I)c2)c(I)c1 | 29% (inactive) |
| O=C(O)/C(=C\c1ccc(Cl)cc1)c1ccc(C(F)(F)F)cc1[N+](=O)[O-] | 21% (inactive) |
| Fc1ccc(NC(=S)SCc2ccccc2)cc1 | -7% (inactive) |
| CN(C)c1ccccc1CC(c1c[nH]c2ccccc12)c1c[nH]c2ccccc12 | 50% (inactive) |
| O=C(c1ccccc1)N1CCN(c2cccc(Cl)c2)CC1 | -1% (inactive) |
| [C-]#[N+]C(C)(c1ccccc1)c1ccccc1 | -59% (inactive) |
| Nc1ccccc1[S][Sn]([c]1ccccc1)([c]1ccccc1)[c]1ccccc1 | 98% (active) |
| O=C1C(Cl)=C(Cl)C(=O)c2cc(Cl)c(Cl)cc21 | 86% (active) |
| CCCCCCCNC1CCCc2cc(OC)ccc21 (stereo not drawn) | 28% (inactive) |
| NCCc1ccc2oc3cc(=O)c4ccccc4c-3nc2c1 | 1% (inactive) |
| C/C=C/c1cc2c(cc1O)CC[C@@H]1[C@@H]2CC[C@]2(C)[C@@H](O)CC[C@@H]12 | 6% (inactive) |
| c1ccc(SSc2ccccn2)nc1 | 0% (inactive) |
| COC1=C2C[C@@H](C)C[C@@H](OC)[C@@H](O)[C@H](C)/C=C(\C)[C@@H](OC(N)=O)[C@H](OC)/C=C\C=C(/C)C(=O)NC(=CC1=O)C2=O | 56% (inactive) |
| NCc1ccccc1-c1c2nc(c(-c3ccccc3CN)c3ccc([nH]3)c(-c3ccccc3CN)c3nc(c(-c4ccccc4CN)c4ccc1[nH]4)C=C3)C=C2 | 32% (inactive) |
| Cc1cc(C)n2nc(N)c(C#N)c2c1C#N | -2% (inactive) |
| CC(=O)OCC1OC(n2c(O)c(N=NC(N)=S)c3ccc([N+](=O)[O-])cc32)C(OC(C)=O)C1OC(C)=O (stereo not drawn) | -33% (inactive) |
| CC1(c2cccs2)C(C#N)(C#N)C1(C#N)C#N | -5% (inactive) |
| O=C1C=CC(=O)N1C12CC3CC(CC(C3)C1)C2 | 13% (inactive) |
| C(=C/c1cnnc2ccccc12)/c1ccccn1 | 0% (inactive) |

| SMILES | growth inhibition |
| --- | --- |
| COc1ccc2c(c1)C1(C)CCCC(C)(C(=O)O)C1CC2 (stereo not drawn) | -103% (inactive) |
| CCN(CC)c1ccc(N=Nc2ccc(Br)cn2)c(O)c1 | -2% (inactive) |
| O=[N+]([O-])c1cc(NC(=S)SCc2ccccc2)ccc1Cl | 29% (inactive) |
| C(=C/c1ccnc2ccccc12)/c1cccs1 | 0% (inactive) |
| O=P1(O)c2ccccc2CS(=O)(=O)Cc2ccccc21 | 16% (inactive) |
| CN1C(Cl)=NS(=O)(=O)c2ccccc21 | 20% (inactive) |
| O=C1C=CC(=O)N1c1ccc(Cl)cc1 | 54% (inactive) |
| CC(C)CC(C(=O)SCC(C)N1CCCC1)c1ccccc1 (stereo not drawn) | 12% (inactive) |
| CC(C)OC(=O)c1ccc(CCC2=CC(=O)C=CC2=O)cc1 | 76% (active) |
| Cc1ccnc2[nH]c3ccccc3c(=O)c12 | 30% (inactive) |
| COc1cc(/C=C/C(=O)c2ccc(O)c(OC)c2)ccc1O | 8% (inactive) |
| CC12C=CC(=O)C=C1CCC1C3CCC(O)(C(=O)CO)C3(C)CC(O)C12F (stereo not drawn) | 6% (inactive) |
| O=Cc1ccc2c(c1)CC1(C2)Cc2ccc3c(c2C1)CCC3 (stereo not drawn) | -2% (inactive) |
| C[N+](C)(C)CC(=O)N/N=C(\C(=O)NC1=C(Cl)C(=O)c2ccccc2C1=O)C(C#N)c1nc(-c2ccc([N+](=O)[O-])cc2)cs1 (stereo not drawn) | 13% (inactive) |
| NC(=O)CC1CCC(c2ccccc2)CC1 (stereo not drawn) | 2% (inactive) |
| O=C(CC(C[N+](=O)[O-])c1ccc2c(c1)OCO2)c1ccccc1 (stereo not drawn) | 4% (inactive) |
| CC(=O)OCCCCCCCCCCCCCCO | -3% (inactive) |
| CCOC(=O)c1sc(N/N=C2\NC(=O)/C(=C/c3ccc([N+](=O)[O-])cc3)S2)nc1C | -4% (inactive) |
| O=C1OC(c2ccc3c(c2)OCO3)Sc2ccccc21 (stereo not drawn) | -2% (inactive) |
